Assay outcomes deposited in PubChem by National Center for Advancing Translational Sciences (NCATS).
S-ASM inh: Inhibitors of Secretory Acid Sphingomyelinase (S-ASM): qHTS | Sphingomyelin phosphodiesterase (Homo sapiens), P17405 | placental ASM, HMU-PC fluorogenic substrate, 60 min | Potency, µM (series often up to 57.5 µM), inactives show top-dose activity change, negative = inhibition, usual class: inhibitors | 0.006% of 340,000 active | AID 504937, 2011; also: potency is read from the fitted curve at half-maximal effect
Target sequence (P17405 47-631 limits assumed): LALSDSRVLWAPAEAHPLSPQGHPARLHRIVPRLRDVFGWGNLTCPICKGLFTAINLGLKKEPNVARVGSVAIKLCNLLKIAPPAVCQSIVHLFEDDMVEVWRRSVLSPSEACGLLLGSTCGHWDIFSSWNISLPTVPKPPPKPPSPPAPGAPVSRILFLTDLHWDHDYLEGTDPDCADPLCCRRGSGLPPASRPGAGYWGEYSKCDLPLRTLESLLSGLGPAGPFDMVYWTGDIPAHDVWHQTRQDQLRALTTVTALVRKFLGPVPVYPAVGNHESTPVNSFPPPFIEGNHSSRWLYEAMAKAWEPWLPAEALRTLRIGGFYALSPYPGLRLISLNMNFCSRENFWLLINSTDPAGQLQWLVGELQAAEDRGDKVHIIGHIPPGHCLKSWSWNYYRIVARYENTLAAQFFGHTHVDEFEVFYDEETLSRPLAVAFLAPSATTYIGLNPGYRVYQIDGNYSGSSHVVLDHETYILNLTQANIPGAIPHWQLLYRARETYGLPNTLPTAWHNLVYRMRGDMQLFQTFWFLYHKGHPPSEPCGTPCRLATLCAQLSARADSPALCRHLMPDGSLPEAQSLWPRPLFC
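Fluorescence read-out (Ex 386 nm, Em 447 nm) after stopping the reaction at pH 10. Enzyme: ASM from human placenta; substrate HMU-PC0, 9 uM final; 60 min, 37 °C. Compound preincubation 10 min, ambient temperature.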
TDP1 cell CPT: qHTS for Inhibitors of human tyrosyl-DNA phosphodiesterase 1 (TDP1): qHTS in cells in presence of CPT; Potency, µM (top dose mostly 46.2 µM), for inactives: at the highest dose activity change, negative = growth inhibition, usual class: inhibitors; chicken DT40 Tdp1-/-;hTDP1 cells + 20 nM CPT, ATP luminescence, 48 h; 12% of 420,000 active; also: potency is read from the fitted curve at half-maximal effect; % is scaled to controls: 0 for no effect and ±100 for the full control effect; nearly all actives have a fitted effect of over 55% in size
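Chicken DT40 Tdp1-/- cells stably complemented with human TDP1 were seeded at 400 cells/well in medium containing 20 nM camptothecin, exposed to pin-transferred compounds, and grown at 37 °C for at least 48 hr. Viability was read as ATP luminescence.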
HepG2 viability: qHTS for Inhibitors of TGF-b: Cytotox Counterscreen | HepG2 CAGA-GFP viability, ATP luminescence, 18 h | Potency, µM (top dose mostly 46.1 µM), for inactives: at the top dose activity change, negative = cytotoxicity, most hits filed as cytotoxic | 0.76% of 410,000 active; also: potency is read from the fitted curve at half-maximal effect
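CellTiter-Glo luminescence gave cytotoxicity after 18 hours at 37 degrees C. The cells were HepG2 CAGA-GFP in 1% FBS DMEM, stimulated with 500 pg/mL TGF-beta after compound addition. %Activity was normalised to no-cell wells (complete cell-killing) and DMSO (no toxicity), and curves were fitted and classified.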
TDP1 cell noCPT: qHTS for Inhibitors of human tyrosyl-DNA phosphodiesterase 1 (TDP1): qHTS in cells in absence of CPT | DT40 Tdp1-/- hTDP1 cells, no CPT, ATP luminescence, 48 h | Potency, µM (titrated, usually from 46.2 µM), without a hit: at the top dose activity change, negative = growth inhibition, usual class: inhibitors | 15% of 420,000 active | AID 686978, 2013; also: potency is read from the fitted curve at half-maximal effect; % is scaled to controls: 0 for no effect and ±100 for the full control effect; nearly all actives have a fitted effect of over 55% in size
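A cellular qHTS used chicken DT40 cells lacking endogenous Tdp1 but carrying stably transfected human TDP1. Compounds were applied without camptothecin, and cell growth kinetics were judged by ATP-dependent luminescence after ≥48 hr.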
TGFb SMAD3 inh: qHTS for Inhibitors of TGF-b. HepG2 CAGA-GFP TGF-b/SMAD3 reporter, GFP fluorescence, 18 h; TGF-beta stimulated, 500 pg/mL final. Potency, µM (top dose mostly 46.1 µM), for inactives: at the top dose activity, negative = inhibition, most hits filed as inhibitors. 1.2% of 410,000 active. AID 588855, 2011; also: potency is read from the fitted curve at half-maximal effect; % is scaled to controls: 0 for no effect and ±100 for the full control effect; nearly all actives have a fitted effect of over 65% in size
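GFP signal (ex488/em500-530) from TGF-beta-stimulated HEPG2 CAGA-GFP cells, 500 pg/mL final, 18 h at 37 degrees C in DMEM plus 1% FBS, normalized to unstimulated and DMSO-stimulated controls.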
IL-1B inflam inh: qHTS for Inhibitors of Inflammasome Signaling: IL-1-beta AlphaLISA Primary Screen. THP-1 LPS/ATP IL-1B secretion, AlphaLISA, 16 h; hits give low values. 4.7% of 360,000 active. activity change, % at 57.5 µM. AID 743279, 2014; in the data active = activity change below about -50%; inconclusive = mostly about -30% to -49%; also: % is scaled to controls: 0 for no effect and ±100 for the full control effect
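THP-1 cells pretreated 1 hr with compounds (up to 57.5 uM final), then stimulated with LPS (250 ng/mL final) plus ATP (1.25 mM final); secreted IL-1B measured by AlphaLISA after 16 hr, decreased signal indicating inhibition.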
An asterisk follows results filed as active; u = inconclusive; x = not tested or not shown. Hits are enriched below; roughly 19% of the tested compounds scored in any of these assays. Unless noted, calls follow the shape of the dose curve; as a rule, active = well fitted curve in the direction sought with a large enough effect; inconclusive = small, poorly fitted or top-dose-only effect, or another doubt; inactive = no such curve, though single readings can be large; an effect the other way counts as inactive or inconclusive.

SMILES | S-ASM inh | TDP1 cell CPT | HepG2 viability | TDP1 cell noCPT | TGFb SMAD3 inh | IL-1B inflam inh
O=C1CCSC2(C(=O)N(Cc3ccccc3)c3ccccc32)N1c1ccccc1 (stereo not given) | x | 9.2µM* | -51% | 15µM* | u | x
Cc1cc(C)c(C)c(S(=O)(=O)N2CCN(C(=O)C3CCC3)CC2)c1C | 1% | -27% | -16% | u | -9% | -2
Cc1ccc(O)c(-c2cc(-c3cccc(F)c3)n[nH]2)c1 | -16% | u | -84% | u | 22µM* | -12
COc1ccc(NC(=O)C2Cc3c(-c4ccc(Cl)cc4)ccnc3O2)cn1 (stereo not given) | x | 15µM* | 1% | 21µM* | 5% | -7
CCn1c(=NC(=O)CCS(=O)(=O)c2ccccc2)sc2cccc(OC)c21 | 1% | 9.2µM* | -15% | 7.3µM* | -25% | 0
C#CCN1CCc2onc(-c3ccccc3OC)c2C1=O | x | 3% | 8% | 8% | 4% | 29
CC1CCC(NC(=O)CSc2nncn2C)CC1 (stereo not given) | 3% | 7% | 4% | 3% | 0% | 15
Cc1nc(C(=O)Nc2ccc(Cl)cc2Cl)nn1-c1cc(OC(C)C)c(Cl)cc1Cl | -7% | u | -22% | u | 3% | 0
COc1ccc2cc(C#CC3=CC(=O)C[C@H](c4ccc(F)cc4)C3)ccc2c1 | x | u | -39% | u | -25% | -76*
Cc1cc(C(=O)COC(=O)c2ccc(NC(=O)CC#N)cc2)c(C)n1CC(F)(F)F | x | -5% | -11% | -28% | 2% | -8
CCOc1ccc(S(=O)(=O)NCC(c2ccco2)S(=O)(=O)c2cccs2)cc1 (stereo not given) | x | u | -19% | u | -43% | x
COC(=O)c1nnn(-c2nonc2N)c1COc1ccc(C=O)cc1OC | 3% | 15µM* | -46% | 9.2µM* | u | 4
CCN(CC)CCNCc1cc(Cl)c(OCC(=O)Nc2ccccc2)c(OC)c1 | 3% | u | -21% | 23µM* | 15% | -25
C/C(=N/NC(=O)c1ccc(C)nc1)c1ccc2c(c1)CCCC2 | -1% | 15µM* | 9% | 23µM* | -4% | 65
Cc1cc(Br)cn2c(CC(C)(C)C)c(C3CCCCC3)nc12 | x | u | -16% | u | -17% | 25
c1ccc2c(-c3c[nH]c4ccccc34)c3ccccc3nc2c1 | -3% | u | -29% | 16µM* | u | -19
CC1CC(=O)c2c(cc3c(-c4c(O)cc(O)c5c(O)c6c(cc45)OC(C)CC6=O)c(O)cc(O)c3c2O)O1 (stereo not given) | -30% | 1µM* | -103% | 1.3µM* | u | 3
CCCN(CC(=O)Nc1ccccc1OC)C(=O)c1cnc(Cl)c(Cl)c1 | -2% | -27% | -9% | u | 0% | 18
CCOc1ccc(C2(C)NC(=O)N(CCN(C)C)C2=O)cc1 (stereo not given) | -1% | 30% | 2% | 16% | 4% | 28
COc1ccc(OC)c(/C=C/C(=O)c2ccc(Cl)cc2)c1 | -6% | 18µM* | -89% | u | u | -89*
Cc1cc(-n2c(C)cc(C(=O)COc3ccc(F)c(F)c3)c2C)no1 | -1% | 23µM* | -11% | 21µM* | -1% | -24
CC1(NC(=O)c2ccccc2)CCN(CCCc2ccccc2)C1=O (stereo not given) | 2% | 3.7µM* | 0% | 4.6µM* | -3% | 6
CCn1c(=O)c2sccc2n2c(CCCC(=O)N3CCN(c4cccc(Cl)c4)CC3)nnc12 | x | 18µM* | -17% | 16µM* | -13% | x
CC(C)(C)Cc1c(-c2ccc(Br)cc2)nc2ccc(Br)cn12 | x | u | -33% | u | 16µM* | 38
